Experimental findings from PubChem BioAssay (NCI) are described below.

Structures are written as SMILES. Compounds without any hit were thinned out: in the full panel of roughly 83,000, 20% have a hit.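 The test compound was applied at a single concentration to cells in 96-well plates for 48 hours, and percent growth was recorded.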 Active and inactive are the calls of the source.

For the experiment, the system named is SNB-19 CNS. Nature of the experiment: NCI-60 one-dose screen, 48 h (100 = growth as untreated, 0 = no growth, -100 = all killed). To be noted: 10 µM unless noted. As to the method: Growth inhibition of the SNB-19 human tumor cell line is measured as a screen for anti-cancer activity. Cells are grown in 96 well plates and exposed to the test compound for 48 hours. Compounds are tested at a single concentration, which is 10^-5 M for most compounds. The reported endpoint is percent growth (GI% or GIPRCNT), where numbers from 0 - 100% represent growth inhibition, and numbers from -100% - 0 represent cell death. For example, a value of 40 represents 60% growth inhibition. A value of 0 means no net growth occurred over the course of the experiment. A value of -40 indicates 40% of cells at the beginning of the experiment died by the end of the experiment. A value of -100 means all cells are dead at the end of the experiment.
NCI-60 Human Tumor Cell Lines Screen was performed using the standard one-dose NCI protocol, which is described in more detail at https://dtp.cancer.gov/discovery_development/nci-60/default.htm.
Compounds with GIPRCNT values below 10 were considered active. Activity score was based on GIPRCNT using the following formula: […]
Score is 0 for GIPRCNT values of 100 or above, 50 for GIPRCNT values of 0, and 100 for GIPRCNT values of -100.
Turning to `COc1ccc(C(=O)/C=C/c2ccc(C)cc2)cc1OC`, the growth is 70.3% (inactive). As to `CSc1nc(Nc2ccc(S(=O)(=O)Nc3ccon3)cc2)c(C#N)c(-c2ccc(Cl)cc2)n1`, the growth was 101% (inactive).

`O=C(Oc1ccccc1)C(Br)C(Br)c1ccccc1` (stereo not given): the growth is 104% (inactive).

Regarding `Cc1ccc(-c2cc(-c3ccccc3)n(-c3ccccc3)n2)cc1`, the growth is 95.4% (inactive). With `COc1ccc2nc(NC(=O)CN3CCn4c(nnc4C(F)(F)F)C3)sc2c1` the figure was 90.5% (inactive); with `Nc1ccc2c(c1)C(=O)c1cc(Cl)c(Cl)cc1-2`, 96.6% (inactive). In the case of `Cc1c2oc3c(C)ccc(C(=O)OC(C)C4NC(=O)C(C(C)C)N(C)C(=O)CN(C)C(=O)C5CCCN5C(=O)C(C(C)C)NC4=O)c3nc-2c(C(=O)OC(C)C2NC(=O)C(C(C)C)N(C)C(=O)CN(C)C(=O)C3CCCN3C(=O)C(C(C)C)NC2=O)c(N)c1=O` (stereo not given) it was 3.31% (active); in that of `COc1ccc(-c2c3c(N)nc(-c4ccncc4)nc3nc3c2c(C)nn3-c2ccccc2)cc1`, 80.7% (inactive); in that of `O=C1CNc2cc(Cl)ccc2N1`, 107% (inactive). In the case of `COc1ccc(-n2cnc3cc(C(=O)N4CCCCC4)ccc32)cc1` it was 94.3% (inactive); in that of `BrC1CC(Br)c2c1c1c(c3c2C(Br)CC3Br)C(Br)CC1Br` (stereo not given), 98.7% (inactive). Turning to `O=C(COc1ccc(/C=C2\Cc3ccccc3C2=O)cc1)c1ccc(Cl)cc1`, the growth is 95.7% (inactive). As to `Cc1ccc(NC(=O)c2sc3nc4c(cc3c2N)C(=O)CCC4)cc1`, the growth is 72.2% (inactive). With `N#CSCC1CC(O)(c2ccccc2)C(c2ccccc2)C(c2ccc(Cl)cc2)O1` (stereo not given) the figure was 36.6% (inactive); with `COc1ccc(NC(=O)c2ccc(-c3ccccc3)cc2)c(C(N)=O)c1`, 94.2% (inactive); with `CC(C)=CCNc1ncnc2c1ncn2C1OC(COP(=O)(O)O)C(O)C1O` (stereo not given), 89.5% (inactive). In the case of `O=c1ncc(-c2ccc(C(F)(F)F)cc2)c(NC2CCCCCC2)[nH]1` it was 54.9% (inactive); in that of `O=C(NCCNC(=O)Oc1cccc2ccccc12)Oc1cccc2ccccc12`, 94.5% (inactive). In the case of `COP(=O)(OC)C(c1ccc(O)cc1)(c1ccc(O)cc1)c1ccc(O)cc1` it was 106% (inactive); in that of `CC(NC(=O)Oc1cccc2ccccc12)c1ccccc1` (stereo not given), 105% (inactive). Take `CCOC(=O)CCC(=O)O[C@H]1[C@H](O[C@@H]2[C@@H](C)[C@H](O[C@H]3C[C@@](C)(OC)[C@@H](O)[C@H](C)O3)[C@@H](C)C(=O)O[C@H](CC)[C@@](C)(O)[C@H](O)[C@@H](C)C(=O)[C@H](C)C[C@@]2(C)O)O[C@H](C)C[C@@H]1N(C)C`: the growth was 112% (inactive). In the case of `CC(=O)Nc1c(Cl)cc2c(c1Cl)Cc1cc([N+](=O)[O-])ccc1-2` it was 95.8% (inactive); in that of `COc1cc(/C=C\C(C)=N\Nc2ccccc2)ccc1O`, 103% (inactive); in that of `CCOc1cc(/C=C/C(=O)C(C(=O)/C=C/c2ccc(OC(=O)CNc3nc4ccccc4[nH]3)c(OCC)c2)C(=O)CNc2nc3ccccc3[nH]2)ccc1OC(=O)CNc1nc2ccccc2[nH]1`, 25.1% (inactive). With `CCOc1nc(-c2ccco2)n2nc(-c3ccco3)cc2n1` the figure was 97.3% (inactive). Regarding `Fc1ccc(-c2nn3c(-c4cc(C(F)(F)F)cc(C(F)(F)F)c4)nnc3s2)cc1`, the growth is 8.33% (active). On to `Cc1ccc(C(=O)Cc2ccccc2)c(O)c1`, for which the growth is 95.4% (inactive). For the compound `C(#Cc1ccccc1C#Cc1ccccn1)c1ccc(OCCCCCCOc2ccc(C#Cc3ccccc3C#Cc3ccccn3)cc2)cc1`, the growth is 72.5% (inactive). Take `CCCCCCC(CC#N)(CCC)CCCC` (stereo not given): the growth was 100% (inactive).

Take `COc1cc(/C=C2\SC(N3CCCCC3)=NC2=O)ccc1OCCCCCCOc1ccc(/C=C2\SC(N3CCCCC3)=NC2=O)cc1OC`: the growth was 44% (inactive).

Consider `O=C(/C=C/c1cccc(O)c1)c1cccc(-n2cc(-c3ccccc3)[nH]c2=O)c1`, for which the growth is 50% (inactive). `C=C1CC[C@@H]2[C@](C)(COC(C)=O)[C@H](OC(C)=O)CC[C@@]2(C)[C@@H]1CC(NCc1ccccc1)C1=CCOC1=O` (stereo not given in full): the growth is 68.2% (inactive). In the case of `CCCCCCCCCCNCCSS(=O)(=O)O` it was 65.9% (inactive); in that of `COCCOCCOCCOCCOc1ccc2c(c1)C(=O)c1nc3ncccc3c(=O)n1-2`, -87% (active); in that of `COc1ccc(C2=NN(C(N)=S)C(c3ccc4c(c3)OCO4)C2)cc1` (stereo not given), 46.9% (inactive). Regarding `O=C1/C(=C/c2ccc(F)cc2)Cc2ccccc21`, the growth is 92.3% (inactive). For the compound `CNCCCn1c2c(c3ccc(F)cc3c1=O)C(=O)c1cc(OC)cnc1-2`, the growth was 11.9% (inactive).

In the case of `O=C(CC1Sc2ccccc2NC1=O)NNc1cccc(Cl)c1Cl` (stereo not given), the growth is 77.7% (inactive).

`COc1ccc(N2CCN(CC(=O)N3CCN(c4nnc(-c5ccc(Cl)cc5)c(-c5ccc(Cl)cc5)n4)CC3)CC2)cc1`: the growth is 76% (inactive). As to `Nc1ccn(C2O[C@H](CO)[C@@H](O)[C@@H]2O)c(=O)n1` (stereo not given in full), the growth is 47.9% (inactive).
